Screening data from PubChem BioAssay.
This is a sample that favours compounds with a hit; in the whole collection about 3.6% have one here.
VHR inh abs: VHR1 phosphatase inhibitors, primary screen, biochemical, absorbance, uHTS; recombinant VHR phosphatase, pNPP absorbance; inhibition, % at 13.3 µM; actives 0.52% (n = 290,000); in the data active = inhibition above about 50%
Target sequence (P51452 whole entry, looked up): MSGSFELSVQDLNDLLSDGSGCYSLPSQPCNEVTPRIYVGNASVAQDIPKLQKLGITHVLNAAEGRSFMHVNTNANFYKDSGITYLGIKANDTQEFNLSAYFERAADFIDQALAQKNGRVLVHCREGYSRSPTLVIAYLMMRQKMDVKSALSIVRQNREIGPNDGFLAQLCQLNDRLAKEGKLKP
GDH-TPI inh: GDH-TPI coupling enzyme inhibitors, primary screen, artefact control for M. tuberculosis FBA inhibitor project, biochemical, absorbance, full deck | GDH-TPI coupled enzyme counterscreen, NADH absorbance | inhibition, % at 4.8 µM | actives 1.2% (n = 360,000) | AID 588335, 2011; in the data active = inhibition above about 30%;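 also: 0% = DMSO wells and 100% = wells lacking the enzyme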
FBA Mtb inh: Mtb FBA enzyme inhibitors, primary screen, biochemical, fluorescence, strain H37Rv; purified M. tuberculosis FBA, fluorescence read-out; inhibition, % at 1 µM; actives 2.3% (n = 360,000); in the data active = inhibition above about 27%;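 also: 0% = vehicle and 100% = reference inhibitor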
Target sequence (P9WQA3 whole entry, looked up): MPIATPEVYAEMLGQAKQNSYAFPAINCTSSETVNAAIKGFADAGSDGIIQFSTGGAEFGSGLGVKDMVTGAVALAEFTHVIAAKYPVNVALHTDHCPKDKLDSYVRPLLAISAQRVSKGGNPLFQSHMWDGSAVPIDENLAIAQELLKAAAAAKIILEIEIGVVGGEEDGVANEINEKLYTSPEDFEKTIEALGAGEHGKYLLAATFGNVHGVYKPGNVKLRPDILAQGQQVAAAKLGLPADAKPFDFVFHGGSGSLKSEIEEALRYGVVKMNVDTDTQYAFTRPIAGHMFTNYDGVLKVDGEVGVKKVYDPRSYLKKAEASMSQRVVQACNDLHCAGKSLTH
Mtb hypoxia rep: PubChem AID 1159583; M. tuberculosis hypoxia-regulated fluorescent reporter, fluorescence; fluorescence inhibition, % (concentration not given with the values); actives 0.1% (n = 300,000); in the data active = fluorescence inhibition mostly above about 23%, no sharp cut-off; inactive = mostly below about 17%
Mtb bLac sens: beta-lactam sensitization of Mtb H37Rv, H37Rv; inhibition, % at 25 µM; M. tuberculosis H37Rv growth with meropenem, percent inhibition; actives 0.27% (n = 330,000); AID 434955, 2010; call rule not given here;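 also: growth measured after seven days incubation then overnight dye step; 0% = bacteria only wells and 100% = bacteria with antibiotic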
* marks the source's active call; other numbers are inactive results; ? = inconclusive; nt = no result shown; + = active, no number.

SMILES	VHR inh abs	GDH-TPI inh	FBA Mtb inh	Mtb hypoxia rep	Mtb bLac sens
CCN(CC(=O)NCc1ccc(Cl)cc1)C(=O)/C=C/c1cc(OC)c(OC)c(OC)c1	5.1	12.0	16.5	0.3	3.0
COc1ccccc1CCC(=O)Nc1ccc2c(c1)c(=O)n(C)n2C	nt	8.0	189.2*	nt	nt
Cn1c(C(=O)N2COCC2(C)C)cc2c(=O)n3ccccc3nc21	23.7	-4.3	+	8.2	-4.3
CCOC(=O)[C@]12Cc3cc(N(C)C)ccc3C1N(Cc1ccccc1)C(=O)c1ccccc12 (stereo partly specified)	nt	nt	nt	-4.9	nt
CN(C)c1oc(-c2ccccc2)nc1C#N	-1.0	18.2	+	3.6	-3.2
CCn1c(NC(=O)c2ccc(COc3ccc(C)cc3[N+](=O)[O-])o2)nc2ccccc21	24.4	31.8*	0.9	2.4	69.7
Cc1cc(C)nc(NS(=O)(=O)c2ccc(N/C=C3\CCCC3=O)cc2)n1	-4.6	36.8*	-0.4	nt	15.9
CCOc1cccc(-c2c(C(=O)NN=Cc3ccsc3)nnn2-c2nonc2N)c1	nt	nt	nt	17.1	nt
CCCc1cc(=O)oc2c(CNc3ccc(OCC)cc3)c(O)ccc12	-3.3	9.0	164.8*	1.4	97.3
CCOc1cc(/C=N/NC(=O)c2cc3c(ccc4ccccc43)o2)ccc1O	9.2	43.5*	8.7	nt	-3.6
COc1cc2c(cc1OC)-c1cc(OCc3ccccc3Cl)nc(=O)n1CC2	18.1	28.7	99.4*	7.1	?
CN(C)c1ccc(/C=N/NC(=O)CNC(=O)/C=C/c2ccco2)cc1	-5.4	40.5*	6.4	nt	-1.9
CC(C)OCCCn1c(=N)c(S(=O)(=O)c2ccccc2)cc2c(=O)n3ccccc3nc21	5.7	13.4	12.9	1.2	8.5
CN(C)c1oc(/C=C/c2ccccc2)nc1C#N	-2.5	24.1	nt	2.8	-1.2
COc1ccc(/C=C2\SC(=O)N(CCNC(=O)C3=COCCO3)C2=O)cc1	nt	30.8*	1.7	-15.4	-7.4
CN(CC(Cc1ccccc1)N(CC(CC1CCCCC1)N(CCc1ccccc1)N=O)N=O)N=O (stereo unspecified)	nt	nt	nt	8.6	nt
CCSc1nnc(NC(=O)[C@H](C)N2C(=O)C3CC=CCC3C2=O)s1 (stereo partly specified)	6.7	-3.8	-0.3	29.9*	99.8
CN(C)c1ccc(/C=N/NC(=O)c2ccc(Cl)cc2)cc1	16.8	31.1*	0.9	nt	7.6
Cc1ccc(C2C3C(=O)N(C)C(=O)C3[C@]3(C)C(=O)N(Cc4ccc(-c5ccccc5)cc4)CC(=O)N23)o1 (stereo partly specified)	nt	nt	nt	0.3	nt
O=C1CN(c2nc3nonc3nc2N2CCCCC2)CCN1	38.4	35.4*	-3.1	-1.2	-4.7
Cc1nn2c(-c3ccccc3)c(-c3ccccc3)nc2[nH]c1=O	12.8	17.1	7.9	nt	-4.2
CCN(CC)S(=O)(=O)c1cccc(-c2cn3cccnc3n2)c1	8.8	24.7	180.7*	-1.0	-4.5
O=C(CC1(O)C(=O)Nc2ccccc21)c1ccc(-n2cnnn2)cc1 (stereo unspecified)	10.6	3.7	1.6	1.8	2.5
CCOc1ccc(/C=N/NC(=O)c2ccc(Cn3cc(Br)cn3)o2)cc1	-4.1	28.9	5.7	nt	7.6
COC(=O)C1=C(c2ccc(OC(F)(F)F)cc2)C[C@@H]2CC[C@H]1N2C(=O)NCCc1ccccc1	nt	57.9*	7.0	nt	16.1
SMILES	VHR inh abs	GDH-TPI inh	FBA Mtb inh	Mtb hypoxia rep	Mtb bLac sens
CC1(C)CC(=O)C(C=Nc2ccc3c(c2)OCO3)=C(O)C1	-11.2	54.2*	1.1	-8.4	-7.3
O=C(Nc1ccc(Cl)cc1)Nc1nnc(-c2ccncc2)s1	47.6	6.5	2.6	-2.8	-5.2
CSCC[C@H](NC(=O)COc1cc2c(c3oc(=O)c(C)c(C)c13)CCC(C)(C)O2)C(=O)O	-28.6	9.0	+	0.0	2.3
Oc1ccc(C=Nc2cccc3ncccc23)c(O)c1	-9.6	15.5	-6.4	0.5	4.3
CN(C)c1ccc(C(=O)Nc2nnc(C3=COCCO3)o2)cc1	10.8	41.5*	3.2	7.5	90.2
CCCCCCc1nc2ccccc2c(=O)n1N	15.3	13.7	135.7*	nt	-9.2
CCn1c(=N)c(C(=O)OC)cc2c(=O)n3ccccc3nc21	-8.0	nt	nt	nt	nt
Cn1c(SCCSc2nnc(-c3ccccc3)n2C)nnc1-c1ccccc1	11.7	nt	nt	nt	nt
CCOc1ccccc1N(C)C(=O)c1cn(CC)c(=O)c2cc(OC)c(OC)cc12	21.0	6.3	3.3	4.7	nt
COc1cccc(N2CCN(C(=O)c3cc4c(OC)c(OC)c(OC)cc4[nH]3)CC2)c1	26.3	-8.0	0.9	-14.5	5.2
CC(=O)Oc1ccc2occ(/C=N/c3cc(=O)[nH]c(=S)[nH]3)c(=O)c2c1	22.6	39.2*	-1.4	nt	0.1
COc1ccc([C@H]2CC(=O)C=C(c3ccc(C)cc3)C2)cc1OC	nt	4.0	-0.8	nt	73.3
COC(=O)c1[nH]c2cccc(OC)c2c1NC(=O)CN1CC(C)OC(C)C1 (stereo unspecified)	-14.1	-2.2	10.7	5.3	-4.6
COCCn1c(SCC(=O)Nc2ccc(OC)cc2OC)nc2ccccc2c1=O	51.3*	-1.5	-1.5	1.7	3.5
CC(NC(=O)c1nc[nH]c1C(=O)NC(C)C(=O)OC(C)(C)C)C(=O)OCc1ccccc1 (stereo unspecified)	nt	nt	nt	5.7	nt
CCN(CC)C(=O)C1CCCN(c2ccc([N+](=O)[O-])cc2C=NNC(=O)c2cccc(O)c2)C1 (stereo unspecified)	nt	nt	nt	11.0	nt
O=C(NN=Cc1ccccc1Cl)C1CC1	nt	nt	nt	8.8	nt
O=S(=O)(NC1CCCCC1N1CCC(O)CC1)c1ccccc1 (stereo unspecified)	58.1*	6.3	1.4	-0.5	4.7
COC(=O)c1ccc(C(NC(=O)OCc2ccccc2)C(C)=CC(C)C(=O)NCc2ccc(OC)c(OC)c2)cc1 (stereo unspecified)	nt	nt	nt	3.6	nt
CC(=O)c1cccc(NC(=O)c2ccc([N+](=O)[O-])o2)c1	nt	45.6*	0.2	25.2	100.1
CCOCCCNC(=S)NCCNc1nc2ccc(C)cc2cc1C#N	12.1	-3.1	12.3	0.8	-2.9
CCOc1ccc(C(=O)N/N=C/c2ccc(-c3ccc(S(=O)(=O)Nc4ncccn4)cc3)o2)cc1	-2.2	35.3*	25.7	nt	99.9
CCCCC(=O)Nc1ccc2oc(-c3cccnc3)nc2c1	10.3	-0.8	141.0*	nt	-9.7
O=C1CCN(Cc2ccc(Br)cc2)CCN1C(CO)Cc1ccccc1 (stereo unspecified)	nt	nt	nt	5.4	nt
CC(=O)C(=Nc1ccc(Cl)cc1Cl)NNc1cccc(Cl)c1	-0.5	31.0*	0.9	nt	93.8
Cc1cc(=O)oc2cc(OCC(=O)N3CC[C@@]4(O)CCCC[C@H]4C3)ccc12	12.7	23.5	24.5	nt	-0.9
Cc1cc(C(=O)O)ccc1-c1ccc(/C=N/n2cnnc2)o1	-24.8	50.3*	5.7	nt	2.4
CCOC(=O)C1CCN(C(=O)CCc2c(C)nc3ncnn3c2C)CC1	20.1	8.3	-4.9	9.0	-6.6
